High-throughput results from PubChem.
GLD-1 RNA inh – GLD-1-TGE RNA interaction inhibition (C. elegans); Q17339; purified GLD-1 + fluorescein TGE RNA, fluorescence polarization; inhibition, % at 5.96 µM; hit rate 0.44% among 320,000; AID 2280;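 active = percent inhibition above a per-plate cutoff, the plate mean of test compounds plus 3 SD, cut at about 30% in these data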
MEX-5 binding – C. elegans MEX-5 TCR-2 RNA binding activity; MEX-5/FITC-TCR2 RNA binding, fluorescence polarization; hits give low values; activity score (negative = inhibition of binding), % at 10 µM; hit rate 0.38% among 300,000;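 active = inhibition past about -25% in most replicates, and total fluorescence under double the plate's negative control median, limit read from the data; inconclusive = replicates evenly split on the limit, or fluorescence at least double controls; inactive = too little inhibition in most replicates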
Target sequence (Q9XUB2 whole entry, looked up): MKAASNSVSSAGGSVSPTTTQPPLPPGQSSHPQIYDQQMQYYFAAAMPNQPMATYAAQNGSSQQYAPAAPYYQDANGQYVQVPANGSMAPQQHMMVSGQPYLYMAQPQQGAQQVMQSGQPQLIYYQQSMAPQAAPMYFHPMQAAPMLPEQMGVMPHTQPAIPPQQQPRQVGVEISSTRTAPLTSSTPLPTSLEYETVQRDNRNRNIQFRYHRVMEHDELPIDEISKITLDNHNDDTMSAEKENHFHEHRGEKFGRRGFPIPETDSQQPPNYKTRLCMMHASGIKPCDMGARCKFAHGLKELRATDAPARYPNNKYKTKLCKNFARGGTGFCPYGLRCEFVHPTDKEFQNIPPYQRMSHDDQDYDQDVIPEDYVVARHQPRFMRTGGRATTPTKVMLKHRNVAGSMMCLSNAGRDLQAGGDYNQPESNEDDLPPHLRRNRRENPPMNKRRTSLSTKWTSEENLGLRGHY
CR mimetic SO – caloric restriction mimetics inhibiting age-related superoxide in yeast | AID 2690 | S. cerevisiae aged cells, superoxide DHE fluorescence; hits give low values | hit rate 0.18% among 330,000 | superoxide response (% of plate mean), % at 10 µM;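 active = superoxide response under a set limit, about three screen SD below normal, cut at about 65% in these data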;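 note: yeast aged for seven days with compound at 30 °C before DHE staining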
Bcl-xL primary – Bcl-xL (human) inhibition | hit rate 0.7% among 320,000 | inhibition, % at 10.9 µM | AID 2129 | GST-Bcl-xL / FITC-Bim BH3 peptide fluorescence polarization | Q07817;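 active = inhibition above the mean of all tested compounds plus 3 SD, cutoff set per campaign, cut at about 30% in these data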;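 note: inhibitors lower millipolarization by displacing the labeled peptide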
MCL1 BIM primary – disrupts human MCL1 binding to BIM-BH3 peptide; Q07820; GST-MCL1 / FITC-Bim-BH3 fluorescence polarization; inhibition, % at 10.9 µM; hit rate 0.68% among 320,000; AID 2057;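 active = inhibition above the mean inhibition of all tested compounds plus 3 SD, set per campaign, cut at about 40% in these data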;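 note: higher means more loss of mP so more displacement of Bim peptide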
LANA-H2A inh – blocks KSHV LANA binding to histone H2A/H2B | Q9QR71 | hit rate 0.6% among 320,000 | AID 2629 | inhibition, % (concentration not given with the values) | cell-free LANA-H2A/H2B peptide, fluorescence polarization; in the data active = inhibition mostly above about 10%, no sharp cut-off; inactive = mostly below about 6.7%
A number is an active result; i = inactive; ? = inconclusive; nt = no result given; + = active, no number; ! = not active in a repeat. Shown are actives, neighbours in structure and some others; about 1.9% of the full set was active somewhere.

SMILES | GLD-1 RNA inh | MEX-5 binding | CR mimetic SO | Bcl-xL primary | MCL1 BIM primary | LANA-H2A inh
CN(C)c1ccc(/C=N/NC(=O)c2ccccn2)cc1 | i | i | i | i | i | i
COc1cc(/C=C2/NC(=O)N(Cc3ccccc3F)C2=O)cc(OC)c1O | 66 | i | i | i | i | i
O=C1CS/C(=N/N=C/c2ccncc2)N1 | i | i | i | i | i | i
CC(C)c1nnc(NC(=O)CCC(=O)NCc2cccs2)s1 | i | i | i | i | i | 18.2
O=C(NC1CC1)c1ccc(CSCc2ccccc2Cl)o1 | i | i | i | i | i | i
CSc1nnc(SCC(=O)N(C)c2c(N)n(Cc3ccccc3)c(=O)[nH]c2=O)s1 | i | i | i | i | i | i
COC(=O)C1=C(C)N(C)C(=O)NC1c1cc2c(cc1Br)OCO2 (stereo unspecified) | i | i | i | i | i | i
COc1ccc(OCCN2CCN(C(=O)c3ccc(OC)cc3)CC2)cc1 | i | i | i | i | i | 14.1
CCNc1nc(NCC)nc(N/N=C/c2ccc(N(C)C)cc2)n1 | i | i | i | i | i | 65
O=C(Nc1nc(-c2ccccc2)cs1)C1c2ccccc2Oc2ccccc21 | i | i | i | i | i | 46
CCOC(=O)c1ccc(NC(=O)CN2C(=O)C(CC)SC(CC)C2=O)cc1 (stereo unspecified) | i | i | i | i | i | 37.9
Nc1ccc2nc(CCCO)[nH]c2c1 | i | -48.7 | i | i | i | i
O=C(NCCc1nc2ccccc2[nH]1)/C(=C/c1ccco1)NC(=O)c1ccc(Br)cc1 | i | i | i | i | i | i
Cc1nn(C)c(C)c1CN(C)C(=O)C1c2ccccc2Oc2ccccc21 | i | -47 | i | 31 | i | i
O=C(c1cccnc1)N1N=C(C2CC2)CC1(O)C(F)(F)F (stereo unspecified) | i | i | i | i | i | 11
O=C(COC(=O)COc1ccccc1)NCCC1=CCCCC1 | i | nt | i | i | i | i
CSc1nc(=S)c2[nH]c(=S)[nH]c2[nH]1 | nt | -99 | i | nt | nt | i
COCCn1nnnc1CN(Cc1cc2cc(OC)c(OC)cc2[nH]c1=O)C1CCCC1 | i | i | i | 34 | 41 | i
Cc1ccc(Cl)cc1N1CCN(C(=O)C2CCN(S(C)(=O)=O)CC2)CC1 | i | i | i | i | i | 13
COc1ccccc1NS(=O)(=O)c1cccc(C(=O)NCC(c2ccco2)N(C)C)c1 (stereo unspecified) | i | i | i | i | i | i
O=C(Nc1cccc(S(=O)(=O)NC2=NCCC2)c1)c1ccc(C(F)(F)F)cc1 | i | nt | i | nt | nt | i
O=C(COC(=O)c1nc(Cl)ccc1Cl)NCc1ccccc1 | i | i | i | i | i | 14
COc1cc(S(=O)(=O)N2CCN(Cc3ccc4c(c3)OCO4)CC2)ccc1NC(C)=O | i | nt | i | nt | nt | i
Cc1cc(C)c([C@@H]2C[C@H]3CN(C4CCCC4)C(=O)[C@]34CCCN24)c(-n2cccn2)c1 | i | i | i | 33.8 | i | i
O=C1CS/C(=N/N=C/c2cccs2)N1 | i | -32.3 | i | i | i | i
SMILES | GLD-1 RNA inh | MEX-5 binding | CR mimetic SO | Bcl-xL primary | MCL1 BIM primary | LANA-H2A inh
COc1ccc2c(n1)Sc1nc3ccccc3nc1N2 | i | i | 59 | i | i | i
CC(C)Sc1nc2ccccc2c(=O)[nH]1 | i | i | i | i | i | i
COc1cccc(C(=O)Nc2ccc(NC(C)=O)cc2)c1 | i | i | i | i | i | 41
Cc1ccc(Nc2c(-c3ccco3)nc3nc(C)cc(C)n23)cc1 | i | i | i | i | i | 21.2
Cc1csc(SCC(=O)NC2CCC(C)CC2)n1 (stereo unspecified) | i | i | i | i | i | i
Cc1ccccc1-n1c(=O)c(C#N)cc2c(=O)n3ccccc3nc21 | i | i | i | i | i | i
CC[C@@]1(C(=O)OC)N[C@H](CN(C)C(=O)C2CCCCC2)[C@@H]2C(=O)N(C)C(=O)[C@@H]21 | i | nt | i | nt | nt | +
O=C(COC(=O)c1cccc(OC(F)F)c1)Nc1ncccn1 | i | nt | i | nt | nt | i
Cc1nc(-c2ccc(F)cc2)c(CC(=O)N(C)CC(=O)Nc2ccc(Br)cc2C)s1 | i | i | i | i | i | i
c1ccc(C2CNCCc3ccccc32)cc1 (stereo unspecified) | i | i | i | i | i | i
Cc1ccc(C(C)C)c(OCC(=O)NNC(=O)Cc2ccc(S(=O)(=O)N3CCOCC3)s2)c1 | i | nt | i | nt | nt | i
CN(Cc1ccccc1)C(=O)c1ccc(NC(=O)Cc2cccc(NC(=O)C3CCCN(C(=O)C4CCC4)C3)c2)cc1 (stereo unspecified) | i | nt | i | i | i | i
COc1ccc(-c2nc3n(c2C)Cc2ccccc2-3)cc1 | i | i | i | 46.4 | 41.5 | i
CC(C)c1ccc(Nc2c([N+](=O)[O-])c(=O)n(C)c3ccccc23)cc1 | i | i | i | i | i | i
CCN(CC)S(=O)(=O)c1cccc(C(=O)Nc2ccc(S(=O)(=O)NC3=NCCCCC3)cc2)c1 | i | i | i | i | i | i
Cc1ncc(CO)c(/C=N/NC(=O)c2cc(Br)ccc2O)c1O | i | -82 | i | i | i | i
CC(N=C(NC#N)Nc1ccncc1)C(C)(C)C (stereo unspecified) | i | i | i | i | i | 48.0!
c1csc(-c2noc(CN3CCOCC3)n2)c1 | i | i | i | i | i | i
CC[C@@]1(C(=O)OC)N[C@H](CN(C)C(=O)Nc2ccc(OC)cc2)[C@@H]2C(=O)N(C)C(=O)[C@@H]21 | i | nt | i | nt | nt | i
COCCCn1c(=O)/c(=C\c2ccc(OC(F)F)c(OC)c2)s/c1=C(/C#N)C(N)=O | i | i | i | i | i | 29.2
Cc1csc(Nc2nc(N)c(C(=O)Nc3ccccc3)o2)n1 | i | i | i | i | i | i
Cc1ccc(NC(=O)COC(=O)CCC2CCCC2)c(Br)c1 | i | nt | i | i | i | i
Cc1ccc(N(C(=O)CCC(=O)Nc2ccccn2)C(C(=O)NC(C)C)c2ccc(F)cc2)cc1 (stereo unspecified) | i | i | i | i | i | 18
O=C(COC(=O)c1ccccn1)c1ccc([N+](=O)[O-])cc1 | i | i | i | i | i | i
CC1(C)CC(=O)C2=C(C1)OC(N)=C(C#N)C2c1ccc[nH]1 (stereo unspecified) | i | i | i | 33 | i | i
COc1cc(CNCCc2ccccc2)ccc1OCC(N)=O | i | i | i | i | i | 20
